tim10-1 inh – inhibits growth of tim10-1 mutant yeast; S. cerevisiae tim10-1 ts strain growth, BacTiter-Glo, 24 h; inhibition, % at 20 µM; actives 2.2% (n = 330,000); AID 463190;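 active = inhibition of at least 40%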;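 also: mutant grown at 25 °C; 0% = DMSO wells with yeast and 100% = wells holding no yeast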
tim23-1 inh – growth inhibitors of tim23-1 mutant yeast; S. cerevisiae tim23-1 growth, BacTiter-Glo luminescence, 24 h; inhibition, % at 20 µM; actives 1.3% (n = 330,000); AID 463212;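 active = growth inhibition of the mutant yeast at or above 50%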;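 also: temperature-sensitive mutant grown at 25 °C; plate controls were DMSO-treated mutant yeast for no effect and medium wells lacking yeast for full effect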
TIM10 inh – TIM10 yeast growth inhibition; S. cerevisiae TIM10 strain growth, BacTiter-Glo luminescence, 24 h; inhibition, % at 10 µM; actives 1.4% (n = 330,000);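 active = inhibition of 40% or more at the single tested concentration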;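 also: wild-type TIM10 isogenic control strain grown at permissive 25 °C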
NALP1 yeast inh – inhibitors of NALP1 inflammasome in yeast | inhibition, % at 10 µM | actives 0.61% (n = 280,000) | S. cerevisiae NALP1/ASC/caspase-1 growth, X-gal OD620, 72 h; in the data active = inhibition mostly above about 24%, no sharp cut-off; inactive = mostly below about 32%
NLRP3 yeast inh – inhibitors of NALP3 inflammasome in yeast | Yeast reconstituted NLRP3/ASC/caspase-1, beta-gal luminescence, 24 h | inhibition, % at 10 µM | actives 0.39% (n = 330,000) | AID 2825;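 active = inhibition of 50% or more; inactive = inhibition below 50%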;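 also: plate controls were induced DMSO wells for no effect and uninduced yeast grown without galactose for full effect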
tim10-1 conf – tim10-1 yeast growth inhibition, confirmed; shares compounds with tim10-1 inh; S. cerevisiae tim10-1 ts strain growth, BacTiter-Glo, 24 h; inhibition, % at 20 µM; actives 56% (n = 7,400); AID 463213;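 active = inhibition of yeast growth at or above a set limit in either of two repeat tests at 20 µM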;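 also: tim10-1 mutant grown at permissive 25 °C to find synthetic lethal compounds; 0% = DMSO yeast wells and 100% = medium wells without yeast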
The depositor's hits bear a star. Most compounds without a hit are left out; they make up all but 4.1% or so of the library.

Results for O=c1c2ccccc2nc(/C=C/c2ccc(O)cc2)n1-c1ccccc1O ?
tim10-1 inh: 13.8; tim23-1 inh: 31.5; TIM10 inh: 3.6; NALP1 yeast inh: -4.2; NLRP3 yeast inh: -0.5

Results for Cc1nc2ccc(P(=O)(O)O)cc2s1 ?
tim10-1 inh: -4.8; tim23-1 inh: -6.0; TIM10 inh: 22.3; NALP1 yeast inh: 15.4; NLRP3 yeast inh: 15.6

What do the screens show for `O=c1c2ccccc2nc(/C=C/c2ccc(F)cc2)n1-c1ccccn1`?
tim10-1 inh: 6.8; tim23-1 inh: 12.1; TIM10 inh: 13.0; NALP1 yeast inh: -8.5; NLRP3 yeast inh: 6.4

Results for Oc1ccc2c3c1OC1c4oc5ccccc5c4C[C@@]4(O)[C@@H](C2)N(CC2CC2)CC[C@]314 (stereo partly specified) ?
tim10-1 inh: 13.3; tim23-1 inh: 15.2; TIM10 inh: 3.2; NLRP3 yeast inh: 7.3

Results for Cc1cc(C=C2C(=O)N(C)C(=S)N(C)C2=O)c(C)n1C1CCCC1 ?
tim10-1 inh: 46.7*; tim23-1 inh: 41.0; TIM10 inh: 21.1; NALP1 yeast inh: 5.5; NLRP3 yeast inh: 22.2; tim10-1 conf: 19.5

Results for N#CC(C#N)=Cc1ccc(N2CCCC2)cc1 ?
tim10-1 inh: 41.3*; tim23-1 inh: 10.1; TIM10 inh: -1.6; NALP1 yeast inh: 6.6; NLRP3 yeast inh: 41.6; tim10-1 conf: 16.9

What do the screens show for `CN(C)C(=O)Oc1ccc2c(c1)O/C(=C\c1cccc(Cl)c1)C2=O`?
tim10-1 inh: 40.7*; tim23-1 inh: 36.4; TIM10 inh: 22.6; NALP1 yeast inh: 13.4; NLRP3 yeast inh: 13.9; tim10-1 conf: 31.8*

What do the screens show for `COCCCn1c(N)c(C(=O)Nc2ccccc2)c2nc3ccccc3nc21`?
tim10-1 inh: 48.3*; tim23-1 inh: 39.6; TIM10 inh: 16.5; NALP1 yeast inh: 33.4; NLRP3 yeast inh: 6.9; tim10-1 conf: 26.9

How did CC(C)[N+]12CCC(CC1)C(C(O)(c1ccccc1)c1ccccc1)C2 (stereo unspecified) do in these assays?
tim10-1 inh: 5.3; tim23-1 inh: -0.6; TIM10 inh: 2.4; NALP1 yeast inh: 1.4; NLRP3 yeast inh: 10.7

What do the screens show for `c1ccc(-c2cc(-c3ccccc3)[n+](-c3ccccc3)c(-c3ccccc3)c2)cc1`?
tim10-1 inh: 22.1; tim23-1 inh: 20.5; TIM10 inh: 24.2; NLRP3 yeast inh: 13.7

How did C=CCN1CCC2(C)c3cc(O)ccc3CC1C2C (stereo unspecified) do in these assays?
tim10-1 inh: -6.4; tim23-1 inh: -9.7; TIM10 inh: 0.4; NLRP3 yeast inh: 3.7

Results for CN1CCN(c2c(C#N)c(C(F)(F)F)nn2C)CC1 ?
tim10-1 inh: 5.7; tim23-1 inh: 15.2; TIM10 inh: 2.2; NALP1 yeast inh: 10.5; NLRP3 yeast inh: 5.2

What do the screens show for `COc1ccc(N2C(=O)CC(N3CC=C(c4ccccc4)CC3)C2=O)cc1` (stereo unspecified)?
tim10-1 inh: 42.5*; tim23-1 inh: 28.5; TIM10 inh: 26.7; NALP1 yeast inh: 28.7; NLRP3 yeast inh: 10.6; tim10-1 conf: 22.1

What do the screens show for `CCOC(=O)N(c1ccccc1)P1(=S)OCC(C)O1` (stereo unspecified)?
tim10-1 inh: 50.0*; tim23-1 inh: 6.6; TIM10 inh: -19.5; NALP1 yeast inh: 11.8; NLRP3 yeast inh: 9.4; tim10-1 conf: 11.6

How did COC(=O)C[C@]1(C(=O)OC)CN(C#N)N(c2ccc(Cl)cc2)C12c1ccccc1-c1ccccc12 do in these assays?
tim10-1 inh: 46.3*; tim23-1 inh: 25.3; TIM10 inh: 31.6; NALP1 yeast inh: -2.3; NLRP3 yeast inh: 25.5; tim10-1 conf: 20.8

Results for COCCCn1c(N)c(C(=O)OC(C)COC)c2nc3ccccc3nc21 (stereo unspecified) ?
tim10-1 inh: -2.2; tim23-1 inh: 19.8; TIM10 inh: 3.8; NALP1 yeast inh: -0.3; NLRP3 yeast inh: 2.9

What do the screens show for `COc1ccc(CC(C)NCCc2ccc(OC)c(OC)c2)cc1` (stereo unspecified)?
tim10-1 inh: -0.1; tim23-1 inh: 11.2; TIM10 inh: -12.5; NALP1 yeast inh: 9.2; NLRP3 yeast inh: 7.5
